# Test results reported in PubChem BioAssay.
# The source made the active and inactive calls.
# How the values were obtained:
# [1] = binders of probe aFSTL3 on microarray, primary screen, stem cell growth factor project, biochemical, small-molecule microarray, fluorescence 635/667 (AID 1064); conditions: higher = more signal;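 note: measures binding of the biotinylated anti-FSTL3 antibody to printed compounds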
# [2] = binders from COS7 lysate, DM2A8 probe, primary screen, torsin A project, cell lysate, small-molecule microarray, fluorescence 635/667 (AID 1065); conditions: higher = more signal, COS7 lysate expressing mutant human TOR1A
# [3] = binders of probe aFGF2 on microarray, primary screen, stem cell growth factor project, biochemical, small-molecule microarray, fluorescence 635/667 (AID 1067); conditions: higher = more signal;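 note: measures binding of biotinylated aFGF2 protein to printed compounds on slides; z-score merges feature fluorescence and signal-to-noise across triplicate slides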
# [4] = binders of probe aFGF10 on microarray, primary screen, stem cell growth factor project, biochemical, small-molecule microarray, fluorescence 635/667 (AID 1071); conditions: higher = more signal;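 note: score merges 667 nm spot intensity and signal to noise from triplicate slides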
# [5] = molecular target: Neurogenic locus notch homolog protein 2 (Homo sapiens) (UniProt Q04721); test: Notch2 binders on small-molecule microarrays, primary screen, biochemical, small-molecule microarray, 635 nm fluorescence, stem cell growth factors (AID 1073); conditions: Notch2 binding, higher = more signal
# [6] = molecular target: Pro-neuregulin-1, membrane-bound isoform (Homo sapiens) (UniProt Q02297); test: NRG1 binders on small-molecule microarrays, primary screen, psychiatric disease protein project, biochemical, small-molecule microarray, fluorescence 635/667 (AID 1075); conditions: NRG1 binding, 635 nm fluorescence, higher = more signal;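 note: score combines 667 nm spot fluorescence with signal to noise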
# [7] = system: Neuregulin-1 EGF-like domain; test: binders of neuregulin-1 EGF-like domain, primary screen, biochemical, small-molecule microarray, 635 nm fluorescence (AID 1081); conditions: small-molecule microarray binding, higher = more signal;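 note: binding of the protein to compounds printed on small-molecule microarray slides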
# [8] = FRG1 promoter luciferase signal modulators, primary screen, FRG1 inhibition for FSHD, cell-based, C2C12 myotubes, firefly/Renilla luciferase, luminescence (AID 1084); conditions: higher = more signal, called active from +8 up or from −8 down
# [9] = binders of probe aFST on microarray, primary screen, stem cell growth factor project, biochemical, small-molecule microarray, fluorescence 635/667 (AID 1086); conditions: higher = more signal;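 note: score merges 667 nm fluorescence with signal-to-noise of each printed compound spot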
# [10] = binders of probe aHhip on microarray, primary screen, stem cell growth factor project, biochemical, small-molecule microarray, fluorescence 635/667 (AID 1087); conditions: higher = more signal;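 note: score merges spot fluorescence at 667nm with spot signal to noise ratio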
# [11] = system: PRMT1 (protein arginine N-methyltransferase 1); test: PRMT1 binders on small-molecule microarrays, primary screen, biochemical, small-molecule microarray, 635 nm fluorescence (AID 1088); conditions: small-molecule microarray binding, higher = more signal;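 note: binding of Prmt1 protein to compounds spotted on small-molecule microarray slides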
# [12] = yeast growth modulation, basal conditions, primary screen, YJM789 clinical isolate, OD600, 24 h (AID 1089);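 note: growth of clinical yeast isolate S. cerevisiae YJM 789 seeded 1000 cells per well; test concentration not given here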; conditions: S. cerevisiae YJM789 growth, higher = more signal, called active from +8 up or from −8 down
# [13] = fission yeast growth modulation, primary screen, strain 972, OD600, 24 h, no modulator (AID 1090);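 note: basal condition with compound alone and no growth modifier present; test concentration not given here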; conditions: S. pombe 972 growth, higher = more signal, called active from +8 up or from −8 down
# [14] = S. cerevisiae growth modulation with rapamycin, primary screen, strain BY4716, OD600, 96 h (AID 1091); conditions: higher = more signal, called active from +8 up or from −8 down; note: test concentration not given here
# [15] = molecular target: Torsin-1A-interacting protein 2 (Homo sapiens) (UniProt Q8NFQ8); test: LULL1 binders on small-molecule microarray, primary screen, cell lysate, human LULL1 lysate, 635/667 nm fluorescence (AID 1092); conditions: hLULL1 lysate binding, 635 nm fluorescence, higher = more signal;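 note: probe is lysate of COS7 cells overexpressing human LULL1; score merges per-feature 667 nm fluorescence with signal-to-noise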
# [16] = E. coli growth modulation, two-sided OD650, primary screen, E. coli filamentation project, strain DRC41, 24 h (AID 1093); conditions: OD650, 24 h, higher = more signal, called active from +8 up or from −8 down;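 note: MC1000 strain lacking acrAB efflux and sulA so SOS filamentation is blocked; test concentration not given here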
# [17] = small-molecule microarray binders of probe aLefty2, primary screen, biochemical, biotinylated probe, 635/667 nm fluorescence (AID 1094); conditions: higher = more signal;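 note: score merges spot fluorescence near 667 nm with spot signal-to-noise ratio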
# [18] = system: Noggin (protein binding on small-molecule microarray); test: Noggin binders on small-molecule microarray, primary screen, biochemical, 635/667 nm fluorescence (AID 1095); conditions: 635 nm fluorescence, higher = more signal;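 note: score merges 667 nm feature fluorescence with signal to noise over triplicate slides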
# [19] = molecular target: Neurogenic locus notch homolog protein 3 (Homo sapiens) (UniProt Q9UM47); test: NOTCH3 binders on small-molecule microarray, primary screen, biochemical, 635/667 nm fluorescence (AID 1096); conditions: NOTCH3 binding, 635 nm fluorescence, higher = more signal
# [20] = small-molecule microarray binders of probe aEGFR, primary screen, biochemical, biotinylated probe, 635/667 nm fluorescence (AID 1097); conditions: higher = more signal;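 note: probe is a biotinylated anti-EGFR antibody binding compounds printed on slides; score combines fluorescence near 667 nm and signal to noise of each spot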
# Neurogenic locus notch homolog protein 3 (Homo sapiens), sequence (Q9UM47 whole entry, looked up): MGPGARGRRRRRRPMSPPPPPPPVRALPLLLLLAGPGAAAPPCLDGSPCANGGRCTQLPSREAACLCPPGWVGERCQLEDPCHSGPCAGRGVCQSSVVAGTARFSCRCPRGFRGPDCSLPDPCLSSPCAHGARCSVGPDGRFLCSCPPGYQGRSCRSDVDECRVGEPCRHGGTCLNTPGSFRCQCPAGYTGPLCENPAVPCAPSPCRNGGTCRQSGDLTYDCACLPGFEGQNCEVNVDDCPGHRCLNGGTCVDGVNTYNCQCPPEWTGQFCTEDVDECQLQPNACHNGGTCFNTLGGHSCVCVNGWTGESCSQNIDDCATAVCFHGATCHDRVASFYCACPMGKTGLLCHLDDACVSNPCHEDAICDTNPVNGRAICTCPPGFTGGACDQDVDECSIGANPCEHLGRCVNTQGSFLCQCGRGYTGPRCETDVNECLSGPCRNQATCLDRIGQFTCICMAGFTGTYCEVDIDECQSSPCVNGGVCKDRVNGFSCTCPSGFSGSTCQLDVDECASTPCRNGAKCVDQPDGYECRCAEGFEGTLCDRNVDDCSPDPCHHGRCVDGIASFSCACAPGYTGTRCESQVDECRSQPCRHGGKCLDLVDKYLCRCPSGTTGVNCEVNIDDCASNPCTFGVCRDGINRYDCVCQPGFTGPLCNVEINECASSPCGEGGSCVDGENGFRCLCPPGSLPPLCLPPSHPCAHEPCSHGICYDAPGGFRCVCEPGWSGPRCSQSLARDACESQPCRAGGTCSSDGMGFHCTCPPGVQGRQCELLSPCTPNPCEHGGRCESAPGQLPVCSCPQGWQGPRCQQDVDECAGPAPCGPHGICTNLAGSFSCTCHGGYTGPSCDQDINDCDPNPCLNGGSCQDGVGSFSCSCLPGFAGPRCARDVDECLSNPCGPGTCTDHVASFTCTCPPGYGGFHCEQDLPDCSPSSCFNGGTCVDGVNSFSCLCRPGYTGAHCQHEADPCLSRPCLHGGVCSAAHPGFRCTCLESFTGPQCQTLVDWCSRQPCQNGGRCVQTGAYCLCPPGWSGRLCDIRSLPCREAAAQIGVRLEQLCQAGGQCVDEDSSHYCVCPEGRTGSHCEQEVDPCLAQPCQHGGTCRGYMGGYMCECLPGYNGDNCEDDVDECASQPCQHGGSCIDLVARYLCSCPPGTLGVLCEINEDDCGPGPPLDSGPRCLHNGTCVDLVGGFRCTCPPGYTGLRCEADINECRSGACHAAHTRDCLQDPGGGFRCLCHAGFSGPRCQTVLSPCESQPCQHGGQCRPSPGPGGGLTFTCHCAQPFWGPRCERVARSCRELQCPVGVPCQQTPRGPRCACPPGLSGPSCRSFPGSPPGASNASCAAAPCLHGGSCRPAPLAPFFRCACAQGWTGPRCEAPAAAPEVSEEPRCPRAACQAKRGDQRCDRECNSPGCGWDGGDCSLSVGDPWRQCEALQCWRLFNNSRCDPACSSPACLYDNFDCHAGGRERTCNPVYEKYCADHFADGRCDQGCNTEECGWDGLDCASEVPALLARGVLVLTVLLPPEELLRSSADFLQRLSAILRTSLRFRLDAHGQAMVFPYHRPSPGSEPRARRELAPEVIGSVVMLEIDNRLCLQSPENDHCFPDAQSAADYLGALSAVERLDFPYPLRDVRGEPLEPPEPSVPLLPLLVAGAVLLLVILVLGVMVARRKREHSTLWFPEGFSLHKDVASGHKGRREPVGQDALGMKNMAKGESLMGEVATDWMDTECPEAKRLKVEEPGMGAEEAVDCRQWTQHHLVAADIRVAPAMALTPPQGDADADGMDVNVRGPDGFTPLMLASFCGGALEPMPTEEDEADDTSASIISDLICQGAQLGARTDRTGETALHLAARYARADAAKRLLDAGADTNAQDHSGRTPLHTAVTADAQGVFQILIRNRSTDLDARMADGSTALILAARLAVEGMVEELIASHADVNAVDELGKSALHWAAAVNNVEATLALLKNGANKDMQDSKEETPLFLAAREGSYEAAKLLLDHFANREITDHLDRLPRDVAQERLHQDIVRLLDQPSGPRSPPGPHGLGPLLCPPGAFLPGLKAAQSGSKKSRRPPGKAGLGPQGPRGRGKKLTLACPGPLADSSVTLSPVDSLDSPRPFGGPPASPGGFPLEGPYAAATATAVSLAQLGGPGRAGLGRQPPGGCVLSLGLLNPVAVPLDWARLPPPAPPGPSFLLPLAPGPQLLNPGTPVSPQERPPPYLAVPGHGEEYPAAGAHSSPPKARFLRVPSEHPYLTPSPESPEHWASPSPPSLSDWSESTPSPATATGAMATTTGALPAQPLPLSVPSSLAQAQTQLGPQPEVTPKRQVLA
# Neurogenic locus notch homolog protein 2 (Homo sapiens), sequence (Q04721 whole entry, looked up, canonical isoform): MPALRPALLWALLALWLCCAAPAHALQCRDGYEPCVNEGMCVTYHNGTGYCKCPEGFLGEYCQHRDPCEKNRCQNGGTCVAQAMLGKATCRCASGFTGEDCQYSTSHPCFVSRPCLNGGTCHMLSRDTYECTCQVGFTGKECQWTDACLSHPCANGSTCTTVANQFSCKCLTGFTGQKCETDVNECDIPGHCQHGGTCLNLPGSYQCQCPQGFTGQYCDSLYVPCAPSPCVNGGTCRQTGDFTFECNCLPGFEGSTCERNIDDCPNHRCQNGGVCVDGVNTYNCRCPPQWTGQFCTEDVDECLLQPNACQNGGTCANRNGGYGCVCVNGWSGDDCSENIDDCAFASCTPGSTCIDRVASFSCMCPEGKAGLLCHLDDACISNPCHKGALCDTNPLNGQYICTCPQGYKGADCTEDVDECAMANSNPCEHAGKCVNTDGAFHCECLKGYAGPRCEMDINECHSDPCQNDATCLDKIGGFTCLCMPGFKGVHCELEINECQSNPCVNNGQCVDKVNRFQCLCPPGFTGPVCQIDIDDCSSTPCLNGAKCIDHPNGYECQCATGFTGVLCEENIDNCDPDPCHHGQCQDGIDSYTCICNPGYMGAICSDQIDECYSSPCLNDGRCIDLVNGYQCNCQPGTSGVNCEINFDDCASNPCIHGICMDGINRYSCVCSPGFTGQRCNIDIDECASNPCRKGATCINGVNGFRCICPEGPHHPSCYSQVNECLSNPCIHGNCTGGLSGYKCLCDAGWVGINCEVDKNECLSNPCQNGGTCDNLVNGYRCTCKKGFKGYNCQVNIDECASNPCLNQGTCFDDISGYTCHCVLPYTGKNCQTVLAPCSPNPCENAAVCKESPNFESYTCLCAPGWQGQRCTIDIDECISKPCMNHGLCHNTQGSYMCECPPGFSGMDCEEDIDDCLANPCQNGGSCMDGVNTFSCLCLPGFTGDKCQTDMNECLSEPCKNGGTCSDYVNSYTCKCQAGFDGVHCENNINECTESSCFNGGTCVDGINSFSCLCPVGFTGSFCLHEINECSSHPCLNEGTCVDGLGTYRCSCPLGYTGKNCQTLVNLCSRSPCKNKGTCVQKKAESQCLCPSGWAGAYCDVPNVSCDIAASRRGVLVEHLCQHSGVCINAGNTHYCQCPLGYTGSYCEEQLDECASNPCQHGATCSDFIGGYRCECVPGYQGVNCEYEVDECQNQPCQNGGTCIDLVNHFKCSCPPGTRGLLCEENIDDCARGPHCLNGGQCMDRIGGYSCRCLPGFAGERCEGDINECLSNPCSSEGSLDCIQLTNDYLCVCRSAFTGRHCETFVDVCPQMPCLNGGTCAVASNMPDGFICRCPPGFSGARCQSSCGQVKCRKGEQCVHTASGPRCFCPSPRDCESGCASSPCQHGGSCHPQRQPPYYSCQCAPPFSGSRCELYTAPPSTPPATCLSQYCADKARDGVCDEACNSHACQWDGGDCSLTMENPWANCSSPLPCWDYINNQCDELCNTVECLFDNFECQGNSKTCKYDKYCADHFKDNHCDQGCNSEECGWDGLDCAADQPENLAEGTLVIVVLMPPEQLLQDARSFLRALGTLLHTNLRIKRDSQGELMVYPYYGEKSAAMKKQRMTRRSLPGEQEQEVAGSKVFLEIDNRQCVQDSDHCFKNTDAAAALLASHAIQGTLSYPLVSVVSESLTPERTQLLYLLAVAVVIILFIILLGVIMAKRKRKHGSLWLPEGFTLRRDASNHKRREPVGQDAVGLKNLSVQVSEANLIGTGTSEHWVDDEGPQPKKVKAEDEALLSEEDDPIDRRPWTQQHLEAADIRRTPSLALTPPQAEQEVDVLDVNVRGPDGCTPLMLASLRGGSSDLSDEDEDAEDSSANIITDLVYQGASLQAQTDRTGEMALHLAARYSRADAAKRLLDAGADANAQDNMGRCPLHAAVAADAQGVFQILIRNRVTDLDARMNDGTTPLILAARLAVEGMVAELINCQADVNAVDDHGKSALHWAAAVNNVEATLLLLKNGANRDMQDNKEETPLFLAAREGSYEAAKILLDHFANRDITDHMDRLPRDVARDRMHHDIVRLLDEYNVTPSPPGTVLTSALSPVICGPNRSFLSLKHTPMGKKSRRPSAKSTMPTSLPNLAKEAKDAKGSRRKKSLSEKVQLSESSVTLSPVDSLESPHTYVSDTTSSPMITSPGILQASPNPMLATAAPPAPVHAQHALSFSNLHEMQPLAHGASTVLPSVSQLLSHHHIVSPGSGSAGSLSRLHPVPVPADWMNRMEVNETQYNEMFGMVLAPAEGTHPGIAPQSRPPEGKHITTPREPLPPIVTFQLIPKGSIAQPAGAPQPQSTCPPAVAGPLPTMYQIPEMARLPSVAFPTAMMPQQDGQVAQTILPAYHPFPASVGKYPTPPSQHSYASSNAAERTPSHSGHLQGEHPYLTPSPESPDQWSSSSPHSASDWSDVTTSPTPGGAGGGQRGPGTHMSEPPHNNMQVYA
SMILES,composite z-score [1],composite z-score [2],composite z-score [3],composite z-score [4],composite z-score [5],composite z-score [6],composite z-score [7],z-score [8],composite z-score [9],composite z-score [10],composite z-score [11],z-score [12],z-score [13],z-score [14],composite z-score [15],z-score [16],composite z-score [17],composite z-score [18],composite z-score [19],composite z-score [20]
O=C1CCCC(C2=CCCCC2=O)C1 (stereo not given),-0.31,0.213,-0.0895,0.0787,0.312,-0.3,0.165,0.222 (inactive),0.0915,0.157,0.0732,0.222 (inactive),0.65 (inactive),0.6 (inactive),-0.168,0.455 (inactive),0.02,0.546,0.0934,-0.029
CCOC(=O)[C@H](CC(C)C)NC(=O)CCC1CC(OC(=O)NCc2ccc3c(c2)OCO3)CC2(CCCC(COC(=O)NCCCN3CCCC3=O)O2)O1 (stereo not given in full),-0.303,0.322,-0.087,0.706,0.99,0.817,0.984,0.584 (inactive),0.465,-0.0645,1.49,-0.0618 (inactive),0.162 (inactive),-0.474 (inactive),1.94,0.485 (inactive),-0.166,1.36,1.04,-0.0271
COc1cccc([C@H]2Oc3ccc(OC)cc3C(=NO[C@@H]3O[C@H](COC(C)=O)[C@@H](OC(C)=O)[C@H](OC(C)=O)[C@H]3OC(C)=O)[C@@H]2O)c1,-0.533,0.974,-0.116,0.326,0.842,-0.62,-0.782,1.59 (inactive),0.198,0.0972,0.102,-1.07 (inactive),1.14 (inactive),-0.239 (inactive),-0.0867,0.373 (inactive),-0.119,0.35,0.615,0.0009
COC(=O)CC=C[C@@H](C)[C@@H](C=NO[C@@H](C)c1cn([C@H](CO)Cc2ccccc2)nn1)NS(=O)(=O)c1ccc(C)cc1,-0.315,0.712,-0.161,0.166,0.0829,-0.0443,0.75,-1.1 (inactive),0.279,0.251,0.526,-2.32 (inactive),-1.2 (inactive),-0.88 (inactive),0.112,0.122 (inactive),-0.247,0.321,0.381,-0.0398
O=C1[C@H]2[C@H]3[C@H](O)[C@H](O)CC(=NOCc4ccccc4)[C@@H]3CC[C@H]2C(=O)N1C[C@@H]1CCCO1,-0.278,-0.22,-0.116,-0.125,0.176,0.0461,-0.288,1.36 (inactive),0.271,-0.27,-0.423,-0.857 (inactive),0.767 (inactive),-0.369 (inactive),0.292,1.27 (inactive),-0.114,0.228,0.237,-0.0151
CC(CCN1CCCCc2nc(C)c(C)cc21)=NO[C@@H](C)c1cn([C@H](CO)Cc2ccccc2)nn1,1.22,1.06,-0.177,0.171,0.174,0.605,0.695,1.19 (inactive),0.163,0.347,1.03,0.725 (inactive),-0.0001 (inactive),0.17 (inactive),1.16,0.457 (inactive),-0.0383,0.377,0.474,0.0317
CO[C@H]1COC(=O)CC=C[C@H](C)COC(=O)[C@@H](C)NC(=O)CC=C[C@@H]1C,-0.512,1.94,-0.0996,0.231,-0.0457,-0.79,0.219,0.464 (inactive),-0.214,0.0794,1.53,-0.78 (inactive),-0.809 (inactive),-1.18 (inactive),-1.13,0.0007 (inactive),-0.289,1.88,-0.222,-0.0606
CCOC(=O)NN=C1C[C@@H](O)[C@@H](O)[C@@H]2[C@@H]3C(=O)N(c4cccc(Oc5ccccc5)c4)C(=O)[C@@H]3CC[C@@H]12,-0.216,1.21,-0.085,0.542,-0.202,0.823,0.81,-0.233 (inactive),0.0218,-0.249,-0.037,-0.73 (inactive),0.385 (inactive),-0.869 (inactive),1.26,0.205 (inactive),-0.335,0.918,-0.362,-0.163
C=CC[C@@H]1C=C[C@H](ON=C2[C@H]3CCn4c(=O)n(-c5ccccc5)c(=O)n4[C@H]3[C@H](O)[C@@H]3O[C@H]23)[C@@H](CO)O1,-0.356,0.189,-0.065,0.274,0.502,0.19,0.0586,-0.299 (inactive),0.0716,0.104,-0.41,0.552 (inactive),0.383 (inactive),1.04 (inactive),-0.114,0.607 (inactive),-0.257,0.308,-0.0701,0.0434
CC(C)=CCCC(C)=CCON=C1C[C@@H](O)[C@@H](O)[C@@H]2[C@@H]3C(=O)N(c4ccc(F)cc4F)C(=O)[C@@H]3CC[C@H]12,-0.292,0.611,-0.174,0.03,1,1.06,0.849,-0.389 (inactive),0.573,0.0976,1.54,-0.912 (inactive),-0.964 (inactive),-1.53 (inactive),2.05,-0.159 (inactive),-0.0413,0.819,1.09,-0.0372
